# According to the supplement of paper PMC3334620:
# Whole data set: some 33,000 sequences, median “E-score (-0.5 to 0.5)” near -0.013, cut for the highest 2% near 0.3. For the sample, the highest values were picked, then their nearest neighbours and some sequences at random.
# Target: T1, Msn1 (UniProt P22148)
# T1 sequence: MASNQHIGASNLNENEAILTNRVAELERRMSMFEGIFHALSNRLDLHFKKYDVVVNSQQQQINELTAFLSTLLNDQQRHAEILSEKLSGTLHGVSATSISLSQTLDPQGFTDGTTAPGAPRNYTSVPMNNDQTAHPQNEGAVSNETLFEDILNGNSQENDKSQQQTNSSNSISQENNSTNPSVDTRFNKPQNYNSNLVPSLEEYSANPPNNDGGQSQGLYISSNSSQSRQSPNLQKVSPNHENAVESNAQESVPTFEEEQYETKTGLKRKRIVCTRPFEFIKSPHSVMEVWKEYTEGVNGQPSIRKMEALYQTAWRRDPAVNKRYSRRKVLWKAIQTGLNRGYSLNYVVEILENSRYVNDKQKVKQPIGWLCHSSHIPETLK
# Assay: PBM E-score (8-mer binding enrichment) (E-score (-0.5 to 0.5)); higher = stronger / more preferred TF binding
# Conditions: protein concentration: 200 nM; construct: GST-full length
# Experimental: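 Universal 'all 10-mer' protein binding microarrays (Agilent AMADID 015681) probed with GST-tagged S. cerevisiae TFs (full-length or DBD) made by in vitro transcription/translation (PURExpress), about 100-200 nM. Bound TF was detected with fluorescent anti-GST. Each ungapped 8-mer (which stands for itself and its reverse complement) is scored by the PBM enrichment score (E-score), a modified Wilcoxon-Mann-Whitney statistic from -0.5 to +0.5, computed with the Universal PBM Analysis Suite. Scale: above 0.35 generally sequence-specific binding.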
row,Sequence,PBM E-score
1,CCCCAGCC,-0.271
2,AAGGACAA,0.485
3,ATTCCGGA,0.313
4,ACACTAAC,0.119
5,CGAATCGA,0.213
6,GGAACGAA,0.0279
7,AGACATAG,0.32
8,CTATCGCA,-0.201
9,GAAATGGA,-0.0913
10,ACAAATAC,0.328
11,AACGGACT,-0.00389
12,ATCTGTCC,0.387
13,AAATTCGT,0.256
14,GCCGTCGC,-0.0331
15,GGGGACAA,0.456
16,ATTGTCCC,0.462
17,GTCGGATA,0.0474
18,GCGCTATA,-0.036
19,CAATGCAG,-0.0326
20,AGAGACAC,0.177
21,AGCCATCC,-0.277
22,GGACATGA,0.467
23,GTGATTGA,0.128
24,CACGGACC,0.0127
25,CATATTAA,0.32

row,Sequence,PBM E-score
1,CATGTCCC,0.459
2,TGTACTAA,0.321
3,CTAGACAA,0.305
4,CGTAGGGA,0.0214
5,GGAGAACA,0.0888
6,CCGACAAG,0.13
7,GATAGACA,0.331
8,TATTGTGA,0.0467
9,ACAAAAGG,0.229
10,CACAAACC,-0.135
11,CTGTCCCC,0.00412
12,TAAAGACA,0.356
13,GGATTGGA,0.0131
14,GCCTAAAC,0.0003
15,GTGTCTGA,0.185
16,CCTTTTAC,0.0837
17,ACACATCC,0.0829
18,CGCGACAA,0.304
19,CTAGGACC,-0.0875
20,GGACATCA,0.396
21,GTGCAACA,-0.164
22,ATATCTGA,0.112
23,TACAAAGA,0.208
24,AACTTGGC,-0.0461
25,GTCGTCTA,-0.00305

row,Sequence,PBM E-score
1,AGGACAAC,0.436
2,ACGTGACA,0.27
3,ACGAGACA,0.275
4,CGACATGA,0.207
5,AGATTTTG,0.0738
6,ATCGCAAA,0.0406
7,CCTCCTGA,-0.153
8,AGCCAGAC,-0.072
9,CCTGATAG,-0.222
10,CCAACGGA,-0.08
11,ATGACAAC,0.311
12,CGCTTGTA,0.211
13,CCCTATAC,-0.129
14,CGTTGTTC,0.0573
15,GACATATA,0.448
16,GAGGCGCC,-0.178
17,GTGGAAAC,0.164
18,GATGGCGC,-0.252
19,GCCCGTCA,-0.234
20,CACTACCG,-0.181
21,CGGACAGC,0.182
22,TGGCTACA,0.0201
23,AAGTACGA,0.133
24,GCATTTTA,0.109
25,CGACAAAC,0.36

row,Sequence,PBM E-score
1,AAGTATGC,-0.0157
2,AGGGACCA,-0.188
3,CATGGAGA,-0.00044
4,CTTGTACA,0.311
5,CAGGTAAC,-0.0911
6,TGTGCGAA,-0.0498
7,GTGTACCA,0.189
8,CCCTTCGG,-0.0863
9,ATTTTGTG,0.144
10,AGGTAACA,0.113
11,ATGTCTAA,0.403
12,AGTCTGAA,0.029
13,GGAGTTAA,0.0335
14,CGGGACAG,0.197
15,ACATACTC,0.0584
16,CGACAAGA,0.121
17,TGGGTCAA,-0.0713
18,CCGGGATC,0.0583
19,ACAGTACA,0.189
20,GCGCTTGA,0.00998
21,CAGACAAC,0.212
22,CAAACGAG,0.099
23,ACATTGTG,0.207
24,AACAAATC,0.0327
25,AGCCCTGC,-0.252

row,Sequence,PBM E-score
1,GTTTAAAA,0.0898
2,AGGACAAG,0.472
3,CCATATTC,-0.0353
4,GTTAAGAA,-0.0961
5,AATTTTGC,0.0375
6,CAAGGACC,0.0568
7,GACATGGC,0.276
8,ACAAATGC,0.304
9,ATGTCAGC,0.194
10,CTATGAGA,-0.0425
11,AATTTGTC,0.488
12,AGCGCGTG,-0.133
13,AAGGTCCG,-0.0417
14,AGGACATC,0.477
15,ATTTGGAC,0.366
16,AAACAGTA,-0.0344
17,AGTGTCCA,0.219
18,CCTTGTCG,0.0372
19,ATGCCAAC,0.0264
20,GAAATGCC,0.00283
21,CACTTGTA,0.157
22,AGTTGTGC,-0.273
23,CCGCTCAC,-0.22
24,ATTTGCCG,0.136
25,AGGTCGCG,0.0713

row,Sequence,PBM E-score
1,CTAGTACA,0.308
2,CCACCACA,-0.214
3,CGCCAGCG,-0.278
4,GTATGTTA,0.0222
5,GATTGTCA,0.245
6,GATTAATA,0.143
7,CGGACATC,0.387
8,CTGCGACC,-0.19
9,CGGGACAA,0.463
10,AAGAGACA,0.288
11,TGGCCCAA,-0.0694
12,CAAGGACA,0.484
13,GTTGTCAA,0.0641
14,CGTATCAA,0.0969
15,ACGCTGGG,-0.406
16,CGTACCAA,0.182
17,AACAAAGA,0.139
18,AAAATTGC,0.054
19,ACGCTAAT,-0.223
20,ACGTGTCG,0.0594
21,ACATGTCA,0.358
22,GCGACAAA,0.355
23,AGTATCAA,0.217
24,TCAGGAGA,-0.0143
25,AGGAGACG,-0.298

row,Sequence,PBM E-score
1,ATCGCTAG,0.022
2,GACGGACC,-0.0404
3,AAGCCAAG,-0.237
4,CTGTCGTA,-0.0467
5,CTTTGTAC,0.322
6,CTATTCTC,-0.0396
7,ATTTGTAG,0.162
8,ACCATGTC,0.218
9,GTGGTACA,0.13
10,ATATTAAA,0.344
11,GAAGTCCA,0.212
12,TATGGGGA,0.123
13,GCGGTCCC,-0.188
14,ACTATGAA,0.112
15,GCATGACA,0.199
16,TATGGACA,0.476
17,GTGAGAGA,-0.0903
18,CGGTCCTA,-0.185
19,CATGTCAC,0.291
20,CAAGTCCC,0.148
21,ATGACAAA,0.433
22,AATCTTCA,0.211
